Test [1] can be described thus: qHTS assay for small molecule agonists of the p53 signaling pathway (AID 651631; calls by dose curve; further: nearly all actives have a fitted effect of over 15% in size; further: potency means the concentration at half of the fitted maximal effect). In outline:
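p53RE-bla HCT-116 cells; compounds 16 h, 37 °C; LiveBLAzer B/G FRET substrate 2 h RT; fluorescence intensity read-out, qHTS format.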
(In general: In qHTS, concentration-response curves come from the screen itself.)

Test [2] can be described thus: qHTS assay for small molecule agonists of the p53 signaling pathway - cell viability (AID 651633; calls by dose curve; further: nearly all actives have a fitted effect of over 30% in size; further: potency means the concentration at half of the fitted maximal effect). The procedure, abridged:
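Viability counter-read: CellTiter-Glo luminescence (30 min, room temperature) in the same p53RE-bla plates. These plates had been exposed to compounds for 16 h at 37 C.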

The nature of test [3]: qHTS assay for small molecules that induce genotoxicity in human embryonic kidney cells expressing luciferase-tagged ATAD5 - cell viability (AID 651634; calls by dose curve; further: nearly all actives have a fitted effect of over 25% in size). The procedure, abridged: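 Cytotoxicity counter-readout: after 15.5 hr compound treatment at 37C, live-cell protease activity in ATAD5-luciferase HEK293T cells measured by CellTiter-Fluor fluorescence, 30 min development at 37C.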

The nature of test [4]: qHTS assay for small molecule disruptors of the mitochondrial membrane potential - cell viability (AID 720634; calls by dose curve; further: nearly all actives have a fitted effect of over 20% in size; further: potency means the concentration at half of the fitted maximal effect). In outline: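 Cytotoxicity was quantified from ATP content by CellTiter-Glo luminescence in the same wells as the MMP dye read-out. HepG2 (2,000 cells/well) were plated overnight and exposed to compounds for 1 hr at 37 C.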
Test [5] in a line: qHTS assay for small molecule disruptors of the mitochondrial membrane potential (AID 720635). Further: potency means the concentration at half of the fitted maximal effect. In outline: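 Mitochondrial membrane potential tracked with Mito-MPS dye, red aggregates (ex 540/em 590 nm) against green monomers (ex 490/em 535 nm). Compound treatment 1 hr at 37C, dye 30 min in HepG2.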
A short description of test [6]: qHTS assay to test for compound auto fluorescence at 590 nm (red) in HepG2 cells (AID 720674). The procedure, abridged:
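We screened compounds on adherent HepG2 cells, incubating them for an hour at 37 C in 5% CO2 before reading emission at 590 nm under 540 nm excitation; values reflect equivalence to Rose Bengal sodium fluorescence.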

A short description of test [7]: qHTS assay to test for compound auto fluorescence at 535 nm (green) in HepG2 cells (AID 720675).
Test [8] can be described thus: qHTS assay to test for compound auto fluorescence at 460 nm (blue) in HEK293 cells (AID 720678). In outline: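 Cells were seeded and left to adhere for 4-5 hr at 37C. Compounds were then pin-transferred. After an overnight incubation at 37C under 5% CO2, intrinsic fluorescence at 405/460 nm was measured and referenced to triamterene.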
Test [9] is described as follows: qHTS assay to test for compound auto fluorescence at 590 nm (red) in HEK293 cells (AID 720679). The procedure, abridged: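 Each well held 2,000 HEK293 cells in medium containing 10% dialyzed FBS. Following 4-5 hr attachment at 37C, 23 nL test compound or DMSO was added; plates sat overnight, and red fluorescence (540/590nm) was recorded.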
Test [10] can be described thus: qHTS assay to test for compound auto fluorescence at 535 nm (green) in HEK293 cells (AID 720680).
The nature of test [11]: qHTS assay to test for compound auto fluorescence at 460 nm (blue) in HEK293 cell free culture (AID 720681). The procedure, abridged: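 Blue fluorescence (Ex 405/Em 460 nm, triamterene-equivalent) was read immediately after pin transfer of compound or DMSO into medium (DMEM, 10% FBS) without cells.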
Test [12] in a line: qHTS assay to test for compound auto fluorescence at 535 nm (green) in HEK293 cell free culture (AID 720682). The procedure, abridged: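 Cell-free medium (DMEM, 10% FBS) receives compound or DMSO by pintool. Plate read directly at Ex 485/Em 535 nm. Signal converted to fluorescein equivalency.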
A short description of test [13]: qHTS assay to test for compound auto fluorescence at 590 nm (red) in HepG2 cell free culture (AID 720684). In outline:
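Cell-free; medium MEM + 10% FBS; compound or DMSO added by pintool; read Ex 540/Em 590 nm; Rose Bengal sodium as red reference fluorophore.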

Test [14] is described as follows: qHTS assay to test for compound auto fluorescence at 460 nm (blue) in HepG2 cell free culture (AID 720685). In outline:
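Cell-free plates of MEM plus 10% FBS received 23 nL compound or DMSO vehicle; blue-channel (405/460 nm) intensity scored against triamterene as reference fluorophore.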

Test [15] can be described thus: qHTS assay to test for compound auto fluorescence at 535 nm (green) in HepG2 cell free culture (AID 720686).
Test [16] can be described thus: qHTS assay to test for compound auto fluorescence at 460 nm (blue) in HepG2 cells (AID 720687). In outline: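 Blue-channel autofluorescence (Ex/Em 405/460 nm, triamterene-equivalent) was measured after 1 hr compound exposure at 37 C, 5% CO2. Cells were HepG2, plated overnight at 37 C in MEM plus 10% FBS.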
A short description of test [17]: qHTS assay for small molecules that induce genotoxicity in human embryonic kidney cells expressing luciferase-tagged ATAD5 (AID 651632). Further: nearly all actives have a fitted effect of over 15% in size. The procedure, abridged: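 A rise in luciferase signal from ATAD5-tagged HEK293T cells marks genetic stress. Cells were exposed to compounds for 16 hr at 37C, 5% CO2, then luciferase was quantified after a 30 min room-temperature incubation with Amplite.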

Test [18] concerns the target Glucocorticoid receptor (Homo sapiens) (UniProt P04150). Put plainly: qHTS assay to identify small molecule agonists of the glucocorticoid receptor (GR) signaling pathway (AID 720691; active means well fitted activation curve with a large enough effect in the signal ratio in the repeat runs, not every such curve was filed as active; the % refers to the signal ratio). The procedure, abridged: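 Agonist-mode qHTS in HeLa cells stably expressing a glucocorticoid-response-element beta-lactamase reporter. Fluorescence intensity read with FRET substrate (2 h, room temperature) after 18 h compound treatment at 37 C.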

For test [19] the target is unchanged. Description: qHTS assay to identify small molecule antagonists of the glucocorticoid receptor (GR) signaling pathway (AID 720692; active means well fitted inhibition curve with a large enough effect in the signal ratio in the repeat runs, not every such curve was filed as active; the % refers to the signal ratio; further: potency means the concentration at half of the fitted maximal effect). The procedure, abridged: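 Inhibition of dexamethasone-driven (5 nM final) beta-lactamase expression was measured in GRE-reporter HeLa cells over 18 h at 37C. Fluorescence was read after 2 h with the B/G FRET substrate at room temperature.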

Test [20] in a line: qHTS assay to test for compound auto fluorescence at 590 nm (red) in HEK293 cell free culture (AID 720683). The procedure, abridged: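 Red-channel autofluorescence of compounds in culture medium (DMEM, 10% FBS), no cells, measured at 540/590 nm. Rose Bengal sodium is the reference fluorophore for equivalence.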

Molecules are shown by their SMILES. Values joined by “and” are separate entries in the source; they are usually repeats but may differ in a detail not shown here. Identical values can stand only once. Inconclusive results are not listed. Active and inactive are the calls of the source. Unless noted, the call rests on the fitted dose curve; in most records, active means well fitted curve in the direction sought with a large enough effect in the repeat runs; inconclusive means weak or mixed curves; inactive means no such curve, though single readings can be large; an effect the other way counts as inactive or inconclusive.

Sequence of Glucocorticoid receptor (Homo sapiens) (P04150 whole entry, looked up): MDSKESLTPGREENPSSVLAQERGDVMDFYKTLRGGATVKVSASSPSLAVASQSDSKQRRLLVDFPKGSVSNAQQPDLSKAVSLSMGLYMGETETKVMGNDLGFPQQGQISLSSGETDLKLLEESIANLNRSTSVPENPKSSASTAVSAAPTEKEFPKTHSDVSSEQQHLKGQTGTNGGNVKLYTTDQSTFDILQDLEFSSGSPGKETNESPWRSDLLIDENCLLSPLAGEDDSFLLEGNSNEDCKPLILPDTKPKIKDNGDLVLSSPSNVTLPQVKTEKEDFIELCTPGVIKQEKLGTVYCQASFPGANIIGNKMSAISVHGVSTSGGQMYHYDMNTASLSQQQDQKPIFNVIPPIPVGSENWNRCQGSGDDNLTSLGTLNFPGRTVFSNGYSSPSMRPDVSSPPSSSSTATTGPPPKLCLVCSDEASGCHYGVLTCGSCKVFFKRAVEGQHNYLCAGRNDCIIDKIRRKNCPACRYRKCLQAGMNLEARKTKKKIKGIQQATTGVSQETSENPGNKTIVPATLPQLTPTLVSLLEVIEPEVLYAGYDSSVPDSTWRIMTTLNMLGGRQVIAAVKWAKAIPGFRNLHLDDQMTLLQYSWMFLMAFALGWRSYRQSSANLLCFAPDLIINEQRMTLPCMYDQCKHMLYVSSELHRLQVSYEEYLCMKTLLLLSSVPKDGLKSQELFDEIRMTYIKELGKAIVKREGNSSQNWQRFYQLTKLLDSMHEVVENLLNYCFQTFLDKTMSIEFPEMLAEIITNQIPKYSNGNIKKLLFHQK

As to `CCCN[C@H]1CCc2nc(N)sc2C1`, the Potency entry in test [1], in [2], in test [3], in test [4], in test [5] and in [7] was “inactive” throughout. Moreover, the Potency entry in test [8], in test [10], in [11], in test [12], in test [14] and in test [15] was “inactive” each time. The Potency entry in [16] was “inactive”. Besides, the result in [6], in test [9] and in test [13] was inactive.
Turning to `CC(C)CCOCc1ccccc1`, the Potency result in test [17], in [2], in [3], in test [4], in [7] and in test [8] was “inactive” throughout. Also, the Potency entry in [10], in [12], in [14], in test [15], in [16] and in test [18] was “inactive” throughout. Also, in test [19], the Potency entry was “inactive”. In addition, the call in [6], in [9] and in test [13] was inactive.
`CNCCC(Oc1ccc(C(F)(F)F)cc1)c1ccccc1` (centres undefined): the Potency in test [1] is 53.8 µM (active); in test [2], 60.3 µM (active). Also, the Potency entry in test [3], in test [7], in test [8], in [10], in test [11] and in test [12] was “inactive” throughout. Also, the Potency result in test [14], in [15], in test [16], in test [18] and in test [19] was “inactive” throughout. In addition, the compound was classed as inactive in test [6], in test [9], in test [20] and in test [13].
`NNCCc1ccccc1`: the Potency result in test [17], in test [3], in test [4], in [5], in [7] and in test [8] was “inactive” throughout. In addition, the Potency entry in test [10], in test [11], in [12], in [14], in test [15] and in test [16] was “inactive” each time. In addition, the Potency entry in test [18] and in test [19] was “inactive” each time. Further, the call in [6], in test [9], in [20] and in [13] was inactive.
For the compound `Cc1ccc(-c2cc(C(F)(F)F)nn2-c2ccc(S(N)(=O)=O)cc2)cc1`, the Potency result in [17], in test [7], in [8], in [10], in [11] and in test [12] was “inactive” in each case. Further, the Potency result in test [14], in test [15] and in test [16] was “inactive” in each case. The Potency is 11.9 µM (active) and 12.1 µM (active) and 30.6 µM (active) in test [4]; 11.9 µM (active) and 7.66 µM (active) and 21.7 µM (active) in [5]. In addition, the compound was classed as inactive in test [6], in test [9], in test [20] and in test [13].
As for `Nc1ccc(O)cc1`, the Potency in test [2] is 26.6 µM (active) and 30.6 µM (active) and 31.8 µM (active); in [4] it was 31.8 µM (active); in [5], 841 nM (active) and 3.06 µM (active) and 897 nM (active); in [19] it was 49 µM (active). Also, the result in [6], in test [9], in test [20] and in [13] was inactive. Besides, the Potency entry in test [7], in [8], in [12], in [14], in test [15] and in test [16] was “inactive” in each case.
As for `CC(N)=O`, the Potency entry in [17], in test [3], in test [4], in [5], in test [7] and in test [8] was “inactive” each time. Besides, the Potency entry in test [10], in [11], in test [12], in [14], in test [15] and in test [16] was “inactive” in each case. Moreover, the Potency entry in test [18] and in [19] was “inactive” in each case. Besides, the compound was classed as inactive in test [6], in [9], in [20] and in test [13].

Values taken from PubChem BioAssay (Tox21).
